The nature of assay [1]: qHTS Assay for Identifying Gametocytocidal Compounds (AID 743244; active means well fitted curve in the direction sought with a large enough effect; an effect the other way counts as inactive or inconclusive;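 further: on the % scale 0 is the no-effect control and ±100 the full control effect; actives lower the fluorescent signal which means gametocytes are killed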). The following applies: P. falciparum 3D7 stage III-V gametocytes, alamarBlue, 72 h; max response: stronger effect = lower value. The method, boiled down: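 Fluorescence at Ex 525/Em 598 nm, recorded 24 h after alamarBlue addition, reports residual metabolic activity of 3D7 gametocytes (stages III–V) following 72 h compound exposure at 37 °C, 5% CO2.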
Background: qHTS replaces the single test concentration by a dilution series.

Assay [2] can be described thus: qHTS profiling for inhibitors of Plasmodium falciparum (3D7) proliferation (AID 743322).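 Further: infected erythrocytes exposed to compound for 72 h before lysis; 100% = DMSO vehicle wells and 0% = 0.29 µM artemisinin.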 The note with it: P. falciparum 3D7 proliferation; at 28.7 µM (top of the series) unless noted. The method, boiled down:
(§1)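 Erythrocytes infected with P. falciparum (0.3% parasitemia, 2.5% hematocrit) incubated with compounds 72 h at 37 C, 5% CO2. Lysis with saponin/Triton buffer containing SYBR Green I, overnight at room temperature in the dark; DNA fluorescence (485/535 nm) normalised to 0.29 uM artemisinin and DMSO.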

Assay [3] is described as follows: qHTS profiling for inhibitors of Plasmodium falciparum (DD2) proliferation (AID 743323). The note with it: lower = more inhibition; at 28.7 µM (top of the series) unless noted. The method, boiled down:
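SYBR Green fluorescence (ex 485, em 535 nm) of lysed cultures gives parasite DNA content; wells normalized to artemisinin (0.29 uM) and DMSO controls. Infected red cells: 0.3% parasitemia, 2.5% hematocrit, 72 h, 37 C.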

Assay [4] can be described thus: qHTS profiling for inhibitors of Plasmodium falciparum (HB3) proliferation (AID 743324; active means well fitted curve in the direction sought with a large enough effect; an effect the other way counts as inactive or inconclusive;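 further: 100% = DMSO vehicle wells and 0% = artemisinin-treated control wells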). The note with it: Plasmodium falciparum HB3 blood-stage proliferation; at 28.7 µM (top of the series) unless noted. The method, boiled down:
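P. falciparum HB3 grown in erythrocytes (0.3% parasitemia, 2.5% hematocrit final) with compound for 72 h at 37 C, 5% CO2. Parasite DNA detected by SYBR Green after saponin/triton lysis overnight; normalized to 0.29 uM artemisinin and DMSO.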

A short description of assay [5]: qHTS profiling of the MIPE4 collection as inhibitors of Plasmodium falciparum (3D7) proliferation (AID 743344).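 Further: scaled between DMSO vehicle wells and 0.29 µM artemisinin as full inhibition.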 The following applies: P. falciparum 3D7 in erythrocytes, SYBR Green DNA fluorescence, 72 h; at 28.5 µM (top of the series) unless noted. The procedure, abridged: as §1
Assay [6] in a line: qHTS profiling of the MIPE4 collection as inhibitors of Plasmodium falciparum (DD2) proliferation (Rep 2) (AID 743346). The following applies: P. falciparum Dd2 in erythrocytes, SYBR Green DNA, 72 h; at 28.5 µM (top of the series) unless noted. The method, boiled down:
as §1

A short description of assay [7]: qHTS profiling of the MIPE4 collection as inhibitors of Plasmodium falciparum (HB3) proliferation (AID 743347).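 Further: plate controls were DMSO vehicle wells for no effect and artemisinin wells for full effect.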 The note with it: P. falciparum HB3 in erythrocytes, SYBR Green DNA, 72 h; at 28.5 µM (top of the series) unless noted. The procedure, abridged:
as §1

The nature of assay [8]: High-throughput drug toxicity screening in the BPDCN cell line Gen2.2 (AID 1224824).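 Further: cells exposed to compounds for 48 h before reading.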 The note with it: Gen2.2 BPDCN cells; at 45.8 µM (top of the series) unless noted. The procedure, abridged:
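Readout is ATP luminescence from Gen2.2 cells after two days of drug exposure in serum-containing medium at 37 °C. Values express percent activity, with vehicle defining full signal and 9.2 uM bortezomib defining zero.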

The nature of assay [9]: High-throughput drug toxicity screening in the BPDCN cell line Cal-1 (AID 1224825). The following applies: Cal-1 BPDCN cell viability, qHTS; at 45.8 µM (top of the series) unless noted. The method, boiled down: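 Cal-1 cells, 500 per well in phenol-red-free RPMI with 10% FBS, exposed to compounds for 48 hours at 37C, 5% CO2. Viability read by CellTiter-Glo luminescence; percent activity normalized to DMSO (100%) and 9.2 uM bortezomib final (0%).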

Assay [10] is described as follows: qHTS assay for measurement of the activity of small molecule inhibitors on Zika virus induced Caspase-3 activity in human iPSC derived neural progenitor cells (hNPCs) (AID 1224857; active means well fitted curve in the direction sought with a large enough effect; an effect the other way counts as inactive or inconclusive; further: % of control where 0% means no effect; nearly all actives have a fitted effect of over 65% in size). The procedure, abridged:
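Zika virus (2 FFU/cell) infection of human iPSC-derived NPCs, 6 h, following 1 h compound preincubation. Read-out: Caspase-Glo 3/7 luminescence.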

A short description of assay [11]: qHTS assay for measurement of the activity of small molecule inhibitors on Zika virus induced Caspase-3 activity in human astrocytoma cells (AID 1224859; active means well fitted curve in the direction sought with a large enough effect; an effect the other way counts as inactive or inconclusive;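 further: plate controls were ZIKV-infected untreated cells for no effect and uninfected cells for full effect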). The method, boiled down: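 Caspase activation in ZIKV-infected SNB-19 cells (2 FFU/cell, 6 h) measured by Caspase-Glo 3/7 luminescence after 30 min RT; compound pre-incubated 1 h; normalised to uninfected and infected controls.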

The nature of assay [12]: qHTS Screen of the MIPE 4.0 Collection Against Ewings Sarcoma (TC71) (AID 1259253; active means well fitted curve in the direction sought with a large enough effect; an effect the other way counts as inactive or inconclusive; further: nearly all actives have a fitted effect of over 40% in size; further: potency means the concentration at half of the fitted maximal effect). The procedure, abridged: (§2)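 Viability screen: 48 h incubation at 37C, 95% humidity, 5% CO2 with serially titrated compound, followed by CellTiter-Glo readout.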
The nature of assay [13]: qHTS profiling of the MIPE4 collection as inhibitors of Plasmodium falciparum (DD2) proliferation (AID 743345). The following applies: P. falciparum Dd2 in erythrocytes, SYBR Green DNA, 72 h; at 28.5 µM (top of the series) unless noted. The procedure, abridged: as §1
The nature of assay [14]: qHTS Screen of the MIPE 4.0 Collection Against Ewings Sarcoma (EW8) (AID 1259255; active means well fitted curve in the direction sought with a large enough effect; an effect the other way counts as inactive or inconclusive; further: nearly all actives have a fitted effect of over 35% in size; further: potency means the concentration at half of the fitted maximal effect;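 on viability: 100% = DMSO-treated cells and 0% = medium-only wells without cells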). The method, boiled down:
as §2

These results are taken from PubChem BioAssay (NCATS).

Results filed as inconclusive are left out. Activity calls are given as the source filed them. Unless noted, how the calls were made is not given here.

In the case of `c1ccc(-c2nn3c(c2-c2ccnc4cc(OCCN5CCOCC5)ccc24)CCC3)nc1`, in assay [1], the max response is -4.63% (inactive). Besides, the remaining parasite growth % (stronger effect = lower value) in assay [2] was 81.9%. The compound further displayed an activity, percent of control in assay [3] of 81.5%. Moreover, in assay [4], the remaining proliferation (% of control), lower = more inhibition was 50.9%. In assay [5], this compound yielded a parasite growth, % of DMSO control of 25.6%. The compound also yielded a parasite growth, % of control (lower = inhibition) in assay [6] of 58.7%. In [7], the growth, % of control was 17.9%. For the same compound, the cell viability, % of control (lower = more cytotoxic) in assay [8] amounted to 857%. Besides, the viability (% of control) in [9] is 73.1%. Moreover, the Potency result in assay [10] and in assay [11] was “inactive” in each case. Further, the Potency in assay [12] was 18.7 µM (active).
As to `Cn1c(=O)c(F)c(Nc2ccc(I)cc2F)c2c(=O)n(C[C@@H](O)CO)cnc21`, the max response in assay [1] is -1.37% (inactive). Further, in [2], the remaining parasite growth % (stronger effect = lower value) worked out at 83.3%. Also, the activity, percent of control in assay [3] is 71.7%. For the same compound, the remaining proliferation (% of control), lower = more inhibition in assay [4] was 68.4%. The parasite growth, % of DMSO control in assay [5] is 12.8%. Also, the parasite growth remaining, % of DMSO control (lower = more inhibition) in assay [13] stood at 86.9%. In addition, the parasite growth, % of control (lower = inhibition) in [6] came out at 24.5%. Further, in [7], the growth, % of control is 7.31%. Moreover, the cell viability, % of control (lower = more cytotoxic) in assay [8] came out at 18%. Besides, the viability (% of control) in assay [9] turned out to be 33%. Further, the Potency entry in assay [10], in assay [11], in assay [12] and in [14] was “inactive” throughout.
With `O=C1[C@H](Cc2ccc(O)cc2)N2C(=O)CCN(C(=O)NCc3ccccc3)[C@H]2CN1Cc1cccc2ccccc12`, the max response in [1] was -13% (inactive). Moreover, the remaining parasite growth % (stronger effect = lower value) in assay [2] worked out at 32.3%. In addition, the activity, percent of control in assay [3] came to 43.6%. Besides, the remaining proliferation (% of control), lower = more inhibition in assay [4] was -0.183%. This compound registered a parasite growth, % of DMSO control in assay [5] of 5.06%. In assay [6], this compound yielded a parasite growth, % of control (lower = inhibition) of 40.6%. The compound also gave a growth, % of control in assay [7] of 12.1%. In addition, in [8], the cell viability, % of control (lower = more cytotoxic) came to 6.07%. In addition, the viability (% of control) in assay [9] amounted to 31.2%. The Potency result in [10] and in assay [11] was “inactive” in each case. In addition, the values for the Potency in assay [12] and in [14] were 2.96 µM (active) and 2.64 µM (active), respectively.
For the compound `CCCc1nc2c(C)cc(-c3nc4ccccc4n3C)cc2n1Cc1ccc(-c2ccccc2C(=O)O)cc1`, the remaining parasite growth % (stronger effect = lower value) in assay [2] turned out to be 103%. In assay [3], this compound had an activity, percent of control of 94%. The remaining proliferation (% of control), lower = more inhibition in assay [4] amounted to 66.6%. Further, in assay [5], the parasite growth, % of DMSO control was 6.42%. The parasite growth remaining, % of DMSO control (lower = more inhibition) in assay [13] turned out to be 16.2%. In addition, the parasite growth, % of control (lower = inhibition) in assay [6] came to 21.8%. Besides, the growth, % of control in assay [7] was found to be 7.75%. In addition, the cell viability, % of control (lower = more cytotoxic) in assay [8] stood at 126%. The viability (% of control) in assay [9] came to 103%. In addition, the Potency entry in [10] and in assay [11] was “inactive” each time.
Take `COCCNCCCn1c(C(=O)CF)c(-c2ccc(C)cc2)c2c(N)ncnc21`: in assay [1], the max response was -16.2% (inactive). Further, the remaining parasite growth % (stronger effect = lower value) in assay [2] came to 72.8%. The activity, percent of control in assay [3] stood at 77.9%. Also, the remaining proliferation (% of control), lower = more inhibition in assay [4] came to 35%. In assay [5], the parasite growth, % of DMSO control amounted to 39%. Further, the parasite growth, % of control (lower = inhibition) in assay [6] turned out to be 36.5%. Moreover, the cell viability, % of control (lower = more cytotoxic) in assay [8] was 77.9%. The viability (% of control) in assay [9] came to 85.7%. The Potency entry in [10], in assay [11] and in [14] was “inactive” throughout. Moreover, in assay [12], the Potency is 16.6 µM (active).
